Results: PubChem BioAssay AID717 (Columbia University Molecular Screening Center, 2007)
Among all 91,000 compounds or so, about 40 (0.04%) were called active. Rule as the data show it: active = activation above about 37%; inactive = the rest. These entries were drawn from the full list.

target: Bifunctional epoxide hydrolase 2 (Homo sapiens) (UniProt P34913); test: sEH enzyme activity enhancers – biochemical, human sEH, primary screen (AID 717); conditions: purified human sEH enzymatic activity, activator screen; at 2 µM; stronger effect = higher value
Sequence (P34913 whole entry, looked up): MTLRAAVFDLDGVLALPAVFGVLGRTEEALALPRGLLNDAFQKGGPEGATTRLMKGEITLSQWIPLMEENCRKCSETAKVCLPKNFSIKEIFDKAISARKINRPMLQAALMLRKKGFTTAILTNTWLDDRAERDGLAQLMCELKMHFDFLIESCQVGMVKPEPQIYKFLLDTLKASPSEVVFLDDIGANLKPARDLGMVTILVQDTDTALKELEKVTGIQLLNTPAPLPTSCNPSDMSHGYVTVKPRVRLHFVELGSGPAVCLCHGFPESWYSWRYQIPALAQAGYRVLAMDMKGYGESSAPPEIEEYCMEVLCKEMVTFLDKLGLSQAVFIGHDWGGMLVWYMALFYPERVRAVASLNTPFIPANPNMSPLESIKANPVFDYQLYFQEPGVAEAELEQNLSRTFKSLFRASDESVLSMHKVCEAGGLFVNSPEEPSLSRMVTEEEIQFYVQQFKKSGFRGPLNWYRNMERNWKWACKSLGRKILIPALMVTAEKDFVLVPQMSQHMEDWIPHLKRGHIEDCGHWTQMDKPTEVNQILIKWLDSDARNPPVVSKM

activation, inactive:
Cc1nc(SCC(=O)N2CC(=O)Nc3ccccc32)c2c(C)c(C)sc2n1 -1.1%
COc1ccc(Cc2nnc(SCC(=O)c3cccc([N+](=O)[O-])c3)n2C)cc1 16.7%
O=C(Nc1ccc2c(c1)OCCO2)c1ccc(Cl)c(S(=O)(=O)N2CCCCC2)c1 -77.7%
CCCCNC(=O)C(=O)c1ccccc1NC(C)=O -0.9%
CC(C)(CCl)C(=O)Nc1ccc(Sc2ccc(F)cc2)cc1 -29.2%
O=C(CCNS(=O)(=O)c1ccccc1C(F)(F)F)NCc1ccc2c(c1)OCO2 3.4%
COCCCNCC(=O)Nc1sc(C)c(C)c1C(=O)OC -1%
Cc1ccc(CNC(=O)C2CC(c3ccccc3[N+](=O)[O-])=NO2)o1 (stereo not given) 1.1%
Cc1c(NC(=O)CCCOc2ccccc2)cccc1[N+](=O)[O-] -9.6%
CCC(C)n1c(-c2cc(OC)c(OC)c(OC)c2)nc2nc3ccccc3nc21 (stereo not given) 0.8%
COc1cc(C(=S)N2CCOCC2)cc(OC)c1OC(=O)c1cc([N+](=O)[O-])c(C)c([N+](=O)[O-])c1 -3.8%
COc1ccc(/C=C(/NC(=O)c2ccc(C)cc2)c2nc3ccccc3[nH]2)cc1OC 4.1%
O=C(O)c1ccccc1-c1ccccc1C(=O)Nc1cccc2ccccc12 6.9%
O=C(Nc1nnc(CCOCCOCCc2nnc(NC(=O)c3ccco3)s2)s1)c1ccco1 -12%
CCn1c(SCc2ccc(C)cc2)nnc1-c1nn(-c2ccccc2)ccc1=O 17.2%
CC(Oc1ccc(F)cc1F)C(=O)/C=C/N(C)C (stereo not given) 0.5%
CCOC(=O)C1=C(C)Nc2sc(C(=O)c3ccc(Br)cc3)c(N)c2C1c1ccc(C(=O)OC)cc1 (stereo not given) -3.6%
Cc1cc([N+](=O)[O-])c(NC2CCCCC2)c([N+](=O)[O-])c1 3.5%
O=C(NCCc1ccccn1)c1cc(C(=O)C2CCCCC2)c[nH]1 9.3%
CC(C)c1cc(C(N)=O)c(NC(=O)c2cccc(COc3ccc(Br)cc3)c2)s1 -3.7%
Cc1ccc(NC(=S)NC2CCCC2)cc1 -29.3%
COC(=O)c1ccccc1OCC(=O)N1CCN(c2ccc(Cl)cc2)CC1 -44.9%
C=CCNc1cnn(-c2ccc(C)cc2)c(=O)c1Cl 0.5%
CCc1cccc2c(C=C(C#N)C#N)cn(CC(=O)N3CCCCC3)c12 5%
COCCCn1c(SCc2cccc(OC)c2)nc2cc(OC)c(OC)cc2c1=N -5.2%
C=CCNC(=O)c1sc(SC)cc1-c1ccc(Cl)cc1 14.9%
O=C(O)/C=C/C(=O)Nc1ccc(F)cc1F 6.8%
C/C(=N\NS(=O)(=O)c1cccc([N+](=O)[O-])c1)c1cc2ccccc2o1 -6%
COc1cccc(/C=N/NC(=O)c2cccc([N+](=O)[O-])c2)c1OS(=O)(=O)c1ccc(C)cc1 -13.5%
CCC(=O)OCc1c(C(F)(F)F)nn(C)c1Oc1cccc(C(F)(F)F)c1 -5.9%
Cc1nn(CC(=O)Nc2nc3ccccc3s2)c(C)c1[N+](=O)[O-] 8%
O=C(Cn1cncn1)N/N=C/c1c2ccccc2cc2ccccc12 -1.1%
CONC(=O)c1cc(OCC(F)(F)F)ccc1OCC(F)(F)F -7.2%
CC(=O)NS(=O)(=O)c1ccc(NC(=O)/C=C/c2ccccc2Cl)cc1 -14.4%
Cc1ccc(N2CCN(/N=C/c3cccs3)CC2)cc1 1.6%
CC(C)(C)NC(=O)NC(=O)COC(=O)CCC1CCCCC1 -0.5%
Cc1cc2c(cc1C)N(C(=O)CN1C(=O)c3ccccc3C1=O)C(C)(C)c1ssc(=S)c1-2 18.1%
O=C(NCc1cccnc1)c1cccnc1Sc1ccc(Cl)cc1 17.3%
N/C(=N\OC(=O)CCc1ccccc1)c1ccc(Cl)cc1 10.5%
CC1CCN(C(NC(=O)c2ccco2)C(=O)c2ccccc2)CC1 (stereo not given) -0.4%
CCCCCCCCOC1OC(CO)C(O)C(O)C1NC(C)=O (stereo not given) -6.6%
O=C(CSc1ccccc1)Nc1ccc(NC(=O)c2ccco2)cc1 -17.6%
CC(=O)c1cnn(-c2cc(Oc3ccc(F)cc3)ncn2)c1C 7.1%
O=C(NCCCCCCCCCNC(=O)C(F)(F)F)C(F)(F)F -6.7%
O=C(Nc1ccn(Cc2ccccc2F)n1)c1ccc(COc2ccc(Cl)cc2Cl)o1 -1.7%
